Assay outcomes: PubChem, several laboratories
Most compounds without a hit are left out; they make up all but 0.44% or so of the library.
RmlC RmlD mix: RmlC/RmlD inhibition, mixture screen | RmlC/RmlD coupled enzyme inhibition, 384-well mixture HTS | inhibition, % at 5.5 µM | 110,000 compounds, 0.39% hits; in the data active = inhibition above about 30%, passing the limit was not always enough
YopH PTP inh: YopH (Yersinia) phosphatase inhibition; fluorescence Ex485/Em525; inhibition, % (concentration not given with the values); 140,000 compounds, 0.16% hits; in the data active = inhibition above about 50%
RmlCD artifact: counter-screen for RmlC/RmlD inhibitors: fluorescence artifact | shares compounds with RmlC RmlD mix | RmlC/RmlD assay fluorescence artifact counter-screen | calls only | 360 compounds, 96% hits | AID 1696; call rule not given here;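 note: compound alone with no enzyme and no substrates present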
Hits are given with their value; - = inactive; . = no result shown; + = active, no number.

SMILES | RmlC RmlD mix | YopH PTP inh | others
COc1ccccc1NC(=S)c1ccccc1 | . | -
COC(=O)C1=C(C)N(CCCC(=O)O)C(=O)NC1c1ccccc1Cl (stereo not given) | - | .
O=C(Nc1sc2c(c1C(=O)O)CCC2)c1ccco1 | - | -
CCN(CC)CC(=O)Nc1ccc(-c2nc3cc(NC(=O)CN(CC)CC)ccc3o2)cc1 | - | -
CC1CCCCN1c1nnc(NC(=O)Cn2c(=O)oc3ccccc32)s1 (stereo not given) | - | -
CN(C)S(=O)(=O)c1ccc(-c2cn3ccccc3n2)cc1 | 40 | - | RmlCD artifact=+
COc1ccc2cc3cc(C(=O)NCCN4CCN(c5ccccc5F)CC4)oc3nc2c1 | . | - | RmlCD artifact=-
Cc1ccc(C2CC(=O)Oc3cc(O)ccc32)cc1 (stereo not given) | - | -
COCCCn1c(=N)c(C(=O)NCC2CCCO2)cc2c(=O)n3cccc(C)c3nc21 (stereo not given) | . | -
COc1ccc(C(=O)OCC(=O)c2ccccc2)cc1S(=O)(=O)N1CCOCC1 | - | -
Nc1nnc(SCc2ccc(F)cc2)n1-c1ccccc1 | - | -
COc1ccc(-c2nc(C#N)c(N3CCC(C(N)=O)CC3)o2)cc1 | 50 | 90 | RmlCD artifact=+
C=CCn1c2ccccc2c2nnc(SCCCn3c(=O)[nH]c4ccccc43)nc21 | 71.4 | -
CCCc1cc(=O)oc2c(CN3CCN(C)CC3)c(O)c(Cl)cc12 | 71 | . | RmlCD artifact=+
O=c1[nH]cnc2cc(-c3ccccc3)sc12 | - | -
CCOC(=O)CN1C=C(c2ccc3ccccc3n2)C(C[N+](=O)[O-])c2ccccc21 (stereo not given) | 46.7 | - | RmlCD artifact=+
O=C1C(Cl)=C(NCCCO)C(=O)c2ccccc21 | - | -
C[C@@H]1CC[C@H](O)/C=C/C(=O)O[C@H](C)CC[C@H](O)/C=C/C(=O)O1 | - | .
N#Cc1nc(-c2cccs2)oc1NCc1ccccc1 | - | -
COc1ccc(-c2csc(NCCc3nc4cc(Cl)c(Cl)cc4n3CCCO)n2)cc1 | - | .
O=C(NC(Cc1c[nH]c2ccccc12)c1nnc2n1CCCCC2)c1ccccc1 (stereo not given) | - | -
Cc1ccc([N+](=O)[O-])cc1NC(=O)CCCOc1ccccc1 | - | -
CN1CC2(Cc3c1ccc1ccccc31)C(=O)OC(C)(C)OC2=O | + | - | RmlCD artifact=+
Cc1ccc(S(=O)(=O)NC(CC(C)C)C(=O)Oc2ccc3c4c(c(=O)oc3c2)CCC4)cc1 (stereo not given) | . | -
C=CCn1c(COc2cccc(C)c2)nnc1SCC(=O)c1c[nH]c2c(CC)cccc12 | . | -
SMILES | RmlC RmlD mix | YopH PTP inh | others
O=C(O)c1ccc2c(c1)C(=O)N(c1ncccn1)C2=O | . | -
COC(=O)c1ccc(-c2nc3ccccc3[nH]2)cc1 | . | -
Cc1[nH]nc2c1/C(=N/O)CC(c1ccccc1)C2 (stereo not given) | - | -
CCCCNC(=O)C(Cc1ccccc1)NS(=O)(=O)c1ccc2c(c1)c(=O)n(C)c(=O)n2C (stereo not given) | - | -
CN1CCN(Cc2c(O)c(Cl)cc3c(-c4ccccc4)cc(=O)oc23)CC1 | - | -
Cc1cc(C)c(C)c(S(=O)(=O)ON2C(=O)c3ccccc3C2=O)c1C | 114 | - | RmlCD artifact=+
CC(C)CC(=O)Nc1ccc2c3c(cccc13)CC2 | . | -
COC(=O)c1ccc2c(c1)C(C)(C)C(/C=C/c1ccc(OC)c(OC)c1OC)=[N+]2C | 45.4 | - | RmlCD artifact=+
O=C(c1ccco1)N1CCN=C1SCc1cccnc1 | - | -
O=C(NNS(=O)(=O)c1ccccc1[N+](=O)[O-])c1cccc([N+](=O)[O-])c1 | . | -
Cc1cc2oc(=O)c3c(c2cc1OC(=O)c1ccco1)CCCC3 | - | -
COc1ccc(Cn2c(N)c(C#N)c3nc4ccccc4nc32)cc1 | . | -
CC(C)(O[C@@H]1O[C@H](CO)[C@@H](O)[C@H](O)[C@H]1O)[C@H]1Cc2cc3ccc(=O)oc3cc2O1 | 56 | - | RmlCD artifact=+
Cc1ccc2nc(-c3cccc(S(=O)(=O)N(C)C)c3)cn2c1 | - | -
Cc1cc(/N=C/C=C2\N(C)c3ccccc3C2(C)C)n(CCC#N)n1 | - | -
CC1=C(C#N)C(c2cccnc2)C2=C(CCCC2=O)N1 (stereo not given) | 32 | - | RmlCD artifact=+
Cn1nnnc1SCC(=O)Nc1cc(C(=O)O)cc(C(=O)O)c1 | - | -
N#Cc1ccccc1NC(=O)Nc1ccc(Cl)cc1 | 40 | - | RmlCD artifact=+
N#Cc1ccccc1NC(=O)Nc1cccc(Cl)c1 | 44 | - | RmlCD artifact=+
CNC(=S)N(Cc1ccc2c(c1)OCO2)C1CC(=O)N(c2ccccc2)C1=O (stereo not given) | . | -
CCN(CC)c1ccc(N2C(=O)c3ccccc3C2=O)cc1 | - | -
CCOC(=O)c1cnc2c(OC)cccc2c1Nc1ccc2c(c1)OCCO2 | . | -
Cc1cc(C)c(C#N)c(SCC(=O)CC(=O)OC(C)C)n1 | 55 | - | RmlCD artifact=+
CCCCCCc1cc2cc(S(=O)(=O)c3ccc(F)cc3)c(=O)oc2cc1O | . | -
O=C(Nc1ccc(O)c2c(=O)cc(-c3ccccc3Cl)oc12)c1cccs1 | - | .
SMILES | RmlC RmlD mix | YopH PTP inh | others
Cn1c(/C=N/n2cnnc2)nc2ccccc21 | 44 | - | RmlCD artifact=+
COc1cccc(-n2nnnc2SCC(=O)c2cc(OC)ccc2OC)c1 | 38 | - | RmlCD artifact=+
CCC(NC(=O)OC(C)(C)C)C(=O)Oc1ccc2c3c(c(=O)oc2c1)CCC3 (stereo not given) | + | -
Cc1c(CCC(=O)O)c(=O)oc2cc(O)ccc12 | 128.3 | - | RmlCD artifact=+
O=C(c1ccco1)[C@@H]1[C@@H]2C(=O)N(c3ccc(F)cc3)C(=O)[C@@H]2[C@H]2C=Cc3ccccc3N21 | . | -
CC(OC(=O)c1ccncc1)C(=O)Nc1cc(S(=O)(=O)N2CCCCC2)ccc1Cl (stereo not given) | . | -
CCCCCCc1cc2cc(-c3nnc(-c4ccccc4OC)o3)c(=O)oc2cc1O | 181 | - | RmlCD artifact=+
O=C(O)c1ccc2c(=O)n3c(nc2c1)/C(=C/c1ccccc1C(F)(F)F)CCCC3 | . | -
COC(=O)C1=CN(CC2CCCO2)C=C(C(=O)OC)C1c1ccccc1C(F)(F)F (stereo not given) | - | -
COCCn1c(N)c(C#N)c2nc3ccccc3nc21 | 55 | - | RmlCD artifact=+
Cc1c(O)c(CN2CCCCC2)cc2c3c(c(=O)oc12)CCC3 | 91.2 | - | RmlCD artifact=+
O=c1c2ccccc2[se]n1-c1ccccc1 | 57 | - | RmlCD artifact=+
Nc1cccc(-c2nc3cc(S(=O)(=O)c4ccc5oc(-c6cccc(N)c6)nc5c4)ccc3o2)c1 | 46 | - | RmlCD artifact=+
CC(C)OCCCn1c(=N)c(C(N)=S)cc2c(=O)n3ccccc3nc21 | - | -
N=c1c(C(=O)NCC2CCCO2)cc2c(=O)n3ccccc3nc2n1Cc1cccnc1 (stereo not given) | - | -
CC(C)(C)C(=O)NCCc1nc(-c2ccccc2)no1 | - | .
O=C(N/N=C/c1ccc2cccc(OCc3ccccc3)c2n1)c1ccc(Br)cc1 | - | -
Cn1c2c(c(=O)n(C)c1=O)C(c1ccccc1OC(F)F)C1=C(CCCC1=O)N2 (stereo not given) | - | -
CN(C(=O)c1ccncc1)c1nnc(-c2ccncc2)s1 | 102.8 | - | RmlCD artifact=+
CCC(C)/C=C(C)/C=C/C1=CC2=C(Cl)C(=O)C(C)(OC(C)=O)C(=O)C2=CO1 (stereo not given) | 33 | . | RmlCD artifact=+
O=C(O)C1C2C=CC(C2)C1C(=O)NCc1cccnc1 (stereo not given) | - | -
CCC1(c2ccccc2)C(=O)N(C)C(=O)N(C)C1=O | . | -
O=C(NCc1ccc(OC(F)(F)F)cc1)C1CC(c2ccccc2C(F)(F)F)=NO1 (stereo not given) | - | .
CNC(=S)N/N=C/c1cc(Br)cc(Br)c1O | . | -
Nc1c(NCCC2=CCCCC2)c(=O)[nH]c(=O)n1Cc1ccccc1 | . | -
